PubChem BioAssay (EPA / NIEHS)
Results filed as inconclusive are left out. A structure can be active in one record and inactive in another. The source made the active and inactive calls. Rule for the calls: active = hit-call score of the fitted dose curve at least 0.9, where 1 is the maximum; inconclusive = response in the unintended direction; inactive = score below 0.9.

What follows are molecules tested against Peroxisome proliferator-activated receptor gamma (Homo sapiens) (UniProt P37231) (assay: OT_PPARg_PPARgSRC1_0480: Odyssey Thera (OT) 8-hour Protein-Complementation Assay for Peroxisome Proliferator-activated Receptor Gamma / SRC-1 Co-activator (AID 2283387);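 note: nuclear to cytoplasmic split Venus YFP fluorescence ratio reporting PPARg SRC-1 interaction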).
Procedure: OT_PPARg_PPARgSRC1_0480 is a cell-based assay that uses HEK293T, a human kidney cell line, with measurements taken at 8 hours after chemical dosing in a 384-well plate.OT_PPARg_PPARgSRC1_0480 is one of one assay component(s) measured or calculated from the OT_PPARg_PPARgSRC1_0480 assay. It is designed to make measurements of protein fragment complementation, a form of binding reporter, as detected with fluorescence intensity signals by Protein-fragment Complementation technology.Data from the assay component OT_PPARg_PPARgSRC1_0480 was analyzed into 1 assay endpoint. This assay endpoint, OT_PPARg_PPARgSRC1_0480, was analyzed in the positive analysis fitting direction relative to DMSO as the negative control and baseline of activity. Using a type of binding reporter, measures of receptor for gain-of-signal activity can be used to understand the binding at the pathway-level as they relate to the gene PPARG. Furthermore, this assay endpoint can be referred to as a primary readout, because the performed assay has only produced 1 assay endpoint. To generalize the intended target to other relatable targets, this assay endpoint is annotated to the nuclear receptor intended target family, where the subfamily is non-steroidal.
The OT PPARg/SRC-1 assay assessed receptor-chemical interactions using a rapidly maturing, intensely fluorescent mutant of YFP known as Venus, rationally dissected into two separate fragments. The fragments were obtained as follows: first, fragments coding for YFP1 and YFP2 (corresponding to amino acid residues 1-158 and 159-239 of the full length YFP, respectively) were generated by oligonucleotide synthesis (Blue Heron Biotechnology), and then PCR mutagenesis was used to generate the mutant fragments IFP1 and IFP2. Fusion constructs were transfected into HEK293T cells with a (Gly4Ser)2 linker between the PPARg/SRC-1 and YFP fragment genes to facilitate complementation when interacting proteins bring fragments into close proximity. The construct is transiently transfected in HEK293T cells 48 hours prior to treatment with test compounds. Cells are seeded into optical quality 384-well poly-D-lysine coated plates in MEM alpha medium (Invitrogen) supplemented with 10 percent FBS (Gemini Bio-Products) 1 percent penicillin and 1 percent streptomycin, and grown in 37C incubator equilibrated to 5 percent CO2. Cells are allowed to adhere for 24 hours prior to treatment with compounds of interest or controls for 8 hours. Cells are fixed in 4 percent formaldehyde and stained with Draq5 (BioStatus) to identify cells and subcellular compartment boundaries prior to signal detection. 8 Images per well were acquired on an Evotec Opera at 2 wavelengths (488 and 635nm), and the ratio of fluorescence in the nucleus relative to fluorescence in the cytoplasm (N/C Ratio) in the 488nm channel was calculated for a minimum of 350 cells per image.

Sequence of Peroxisome proliferator-activated receptor gamma (Homo sapiens) (P37231 whole entry, looked up, the tested form may be a part): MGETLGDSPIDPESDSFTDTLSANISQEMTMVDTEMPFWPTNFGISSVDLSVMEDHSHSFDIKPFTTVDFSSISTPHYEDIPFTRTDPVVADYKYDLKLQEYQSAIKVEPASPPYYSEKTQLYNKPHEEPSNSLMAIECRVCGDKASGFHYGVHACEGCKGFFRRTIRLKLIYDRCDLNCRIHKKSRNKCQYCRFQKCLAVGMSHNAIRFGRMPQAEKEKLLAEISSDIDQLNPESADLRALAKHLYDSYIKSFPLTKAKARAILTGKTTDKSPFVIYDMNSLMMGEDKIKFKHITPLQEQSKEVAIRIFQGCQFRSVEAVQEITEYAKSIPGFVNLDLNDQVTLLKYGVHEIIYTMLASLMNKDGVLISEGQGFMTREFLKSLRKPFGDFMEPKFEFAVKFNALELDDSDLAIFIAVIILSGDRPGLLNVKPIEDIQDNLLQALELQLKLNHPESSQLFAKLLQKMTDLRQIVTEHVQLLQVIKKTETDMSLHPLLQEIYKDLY

Compound | outcome | AC50
COc1cc(C(C)C)c2c(c1)S(=O)(=O)N(COc1cc(=O)n3cccc(OCCN4CCCCC4)c3n1)C2=O | inactive | –
NC(=O)N1c2ccccc2C=Cc2ccccc21 | inactive | –
O=C1CN(N=Cc2ccc([N+](=O)[O-])o2)C(=O)N1 | inactive | –
CCCCCCCCCCCCCCCCOS(=O)(=O)O | inactive | –
O=S1(=O)CCCO1 | inactive | –
Cn1cc[nH]c1=S | inactive | –
CCCCCCCC/C=C\CCCCCCCC(=O)OC[C@@H](O)[C@H]1OC[C@H](O)[C@H]1O | inactive | –
CCOc1ccc2[nH]cc(C(=O)NCc3ccccc3)c(=O)c2n1 | inactive | –
CCCCCCCCCC | inactive | –
NNC(=O)c1ccncc1 | inactive | –
CCCCOC(=O)c1ccccc1 | inactive | –
Cc1ccc(S(=O)(=O)NC(=O)NN2CCCCCC2)cc1 | inactive | –
OCC(CO)(CO)CO | inactive | –
C[C@]12C=CC(=O)C=C1CC[C@H]1[C@@H]3C[C@@H](O)[C@](O)(C(=O)CO)[C@@]3(C)C[C@H](O)[C@@]12F | inactive | –
CC(C)CC(C)O (stereo not given) | inactive | –
Cc1cccc(O)c1C | inactive | –
O=C(O)c1cccc(C(=O)O)c1 | inactive | –
CC1(C)C(=O)N(Cl)C(=O)N1Cl | inactive | –
O=c1[nH]cnc2c1ncn2[C@H]1CC[C@@H](CO)O1 | inactive | –
O=C(NO)C1(NS(=O)(=O)c2ccc(Oc3ccc(F)cc3)cc2)CCOCC1 | inactive | –

Compound | outcome | AC50
Cn1c(=O)c2[nH]cnc2n(C)c1=O | inactive | –
Nc1ccn([C@@H]2O[C@H](CO)[C@@H](O)[C@@H]2O)c(=O)n1 | inactive | –
c1ccc2c(c1)-c1cccc3c1c-2cc1ccccc13 | inactive | –
c1ccc2ncccc2c1 | inactive | –
OC[C@H]1O[C@@H]2O[C@H]3[C@H](O)[C@@H](O)[C@@H](O[C@H]4[C@H](O)[C@@H](O)[C@@H](O[C@H]5[C@H](O)[C@@H](O)[C@@H](O[C@H]6[C@H](O)[C@@H](O)[C@@H](O[C@H]7[C@H](O)[C@@H](O)[C@@H](O[C@H]1[C@H](O)[C@H]2O)O[C@@H]7CO)O[C@@H]6CO)O[C@@H]5CO)O[C@@H]4CO)O[C@@H]3CO | inactive | –
O=C(O)CO | inactive | –
C=CCc1cc(S(=O)(=O)c2ccc(O)c(CC=C)c2)ccc1O | inactive | –
CC[C@H](C)C(=O)O[C@H]1C[C@H](O)C=C2C=C[C@H](C)[C@H](CC[C@@H](O)C[C@@H](O)CC(=O)O)[C@H]21 | inactive | –
OC(CCl)CCl | inactive | –
OC(Cn1cncn1)(Cn1cncn1)c1ccc(F)cc1F | inactive | –
CC(C)c1nnc2ccc(-c3ocnc3-c3cc(F)ccc3F)cn12 | inactive | –
C[C@@H](Oc1ccc(CNC(=O)c2cccnc2Oc2ccc3c(c2)OCO3)c(F)c1)C(=O)O | inactive | –
Cc1ncc([C@@H](CCCCCCc2ccc3c(n2)NCCC3)CC(=O)O)cn1 | inactive | 12.4 µM (active)
OC[C@H]1O[C@@](CO)(O[C@H]2O[C@H](CO)[C@@H](O)[C@H](O)[C@H]2O)[C@@H](O)[C@@H]1O | inactive | –
COc1cc2c(c(OC)c1OC)-c1ccc(OC)c(=O)cc1[C@@H](NC(C)=O)CC2 | inactive | –
CCCCCCCC1CCC(=O)O1 (stereo not given) | inactive | –
CC(=O)c1ccccc1 | inactive | –
COCc1nnc(-c2ccc[n+]([O-])c2)n1-c1c(Cl)c(Cl)cc2[nH]c(=O)c(=O)[nH]c12 | inactive | –
COS(C)(=O)=O | inactive | –
